Bioassay records: PubChem BioAssay, The Scripps Research Institute Molecular Screening Center
Only some compounds are listed: those with a hit (about 3.5% of all), similar ones and a draw of the others.
FBW7 activator: activators of human E3 ligase FBW7; AID 1259310; Q969H0; normalized activity (activation), % at 26.1 µM; AlphaScreen FBW7–phospho-cyclin E peptide binding, activator screen; 650,000 tested, 0.13% active; in the data active = normalized activity above about 1.9%;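 note: purified mutant Fbw7 with reduced substrate affinity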
GPR151 activ: activates the human receptor GPR151; activation, % at 11.2 µM; 650,000 tested, 1% active; PathHunter beta-arrestin GPR151 cells, luminescence; AID 1508602; in the data active = activation above about 4.9%
Target sequence (Q8TDV0 whole entry, looked up): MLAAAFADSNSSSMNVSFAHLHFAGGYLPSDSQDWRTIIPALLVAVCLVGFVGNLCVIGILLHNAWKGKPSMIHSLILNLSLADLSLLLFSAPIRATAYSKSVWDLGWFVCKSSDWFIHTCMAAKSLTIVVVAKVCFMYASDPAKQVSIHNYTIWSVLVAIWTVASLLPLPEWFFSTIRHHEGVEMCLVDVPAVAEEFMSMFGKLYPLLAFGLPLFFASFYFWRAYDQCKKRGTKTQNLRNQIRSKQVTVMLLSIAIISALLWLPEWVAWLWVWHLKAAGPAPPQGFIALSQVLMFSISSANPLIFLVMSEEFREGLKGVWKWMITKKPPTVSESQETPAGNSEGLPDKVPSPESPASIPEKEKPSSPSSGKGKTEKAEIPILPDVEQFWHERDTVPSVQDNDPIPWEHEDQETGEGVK
MITF primary: inhibitors of human MITF. AlphaScreen MITF homodimerization, bead proximity signal. 650,000 tested, 0.91% active. O75030. inhibition, % at 2.6 µM; in the data active = inhibition above about 50%
TEAD-YAP block: TEAD-YAP interaction inhibition; HEK-TIYL cells, TEAD-Gal4/YAP UAS-luciferase luminescence; inhibition, % at 9.12 µM; 640,000 tested, 1.4% active; AID 1259422; in the data active = inhibition above about 32%
Large screens that a line does not name were inactive.

COc1ccc(OC)c(CN2CCN(Cc3ccc(OC)c(C)c3C)C(CCO)C2)c1 (stereo unspecified)	none
COc1ccc2c(c1)sc1ncc(C(=O)NC(c3ccccc3)C(F)(F)F)c(=O)n12 (stereo unspecified)	none
Cc1c(Nc2ccc(/C=C3\C(=O)Nc4ccccc43)cc2)c(=O)n(-c2ccccc2)n1C	TEAD-YAP block 54
O=CNNC(=O)COc1ccc(Cl)cc1Cl	none
O=C(NC1CC1)c1ccc(-c2nc(NCc3ccccc3)c3ncn(-c4ccccc4)c3n2)cc1	none
Cc1c(C)n(CC(O)CNc2ccccc2)c2ccccc12 (stereo unspecified)	MITF primary 59
COc1ccc(CCNC(=O)NC2CC(=O)N(c3cccc(F)c3)C2)cc1 (stereo unspecified)	none
O=[N+]([O-])c1cccc(S(=O)(=O)NCc2ccco2)c1	none
Cn1nnc(NC(=S)NC(=O)c2ccc(C(C)(C)C)cc2)n1	none
O=C(NCc1cccc(OC(F)(F)F)c1)c1cn2ccsc2n1	none
COc1ccccc1Oc1nnnn1-c1ccc(C(=O)O)cc1	none
O=S(=O)(c1ccc(Br)cc1)N1CCN(Cc2ccc(F)cc2)CC1	none
COc1ccc(-c2cn3cc(C)ccc3n2)cc1OC	none
Cc1ccc(-c2csc(NC(=O)c3ccc(S(=O)(=O)N(C)C)cc3)n2)c(C)c1	TEAD-YAP block 35.3
O=C(Nc1noc2ncccc12)c1ccccc1Cl	TEAD-YAP block 94
COc1ccc2cc3c(N)nn(C(=O)c4ccco4)c3nc2c1	TEAD-YAP block 59
O=C1OCC2=C1C(c1ccc(F)cc1)c1cc3c(cc1N2)OCO3 (stereo unspecified)	TEAD-YAP block 50
Cc1ccc(COc2ccc3c4c(c(=O)oc3c2)CCCC4)cc1	none
OCc1cccc(-c2cnn3c(NCc4ccccn4)ccnc23)c1	TEAD-YAP block 77
O=C1CCCN1CCn1cnc2c(NC3CCN(Cc4ccccc4)CC3)nc(Nc3ccc4ncccc4c3)nc21	none
O=C(O)CCc1ccc(-c2cnn3c(NCc4ccco4)ccnc23)cc1	TEAD-YAP block 33
CC1CCN(c2nc3ccc(C(=O)N4CCN(c5ncccn5)CC4)cc3s2)CC1	none
CC(C)(C)c1cc(C(=O)N/N=C/c2cc(Cl)ccc2O)n[nH]1	TEAD-YAP block 76
CCC(=O)NC(c1ccc(OC)c(OC)c1)c1ccc2cccnc2c1O (stereo unspecified)	MITF primary 59, TEAD-YAP block 87
COc1cc(OC)cc(C(=O)N/N=C(\C)CC(=O)NCc2ccco2)c1	TEAD-YAP block 50.8
C/C(=N/NC(=O)CC1=NNC(=O)C1)c1ccc(Br)cc1	none
O=c1[nH]c(=S)n(-c2ccccc2F)c(O)c1C=NC1CCCCC1	none
CCOC(=O)CN(Cc1cc(OC)c(OC)c(OC)c1)S(=O)(=O)c1ccc(F)cc1	none
COc1ccc(-c2nc(NCCN(C(C)C)C(C)C)c3ncn(-c4ccsc4)c3n2)cn1	TEAD-YAP block 35
COc1cc(NC(=O)c2cccc(N3CCCC3CO)n2)cc(OC)c1OC (stereo unspecified)	TEAD-YAP block 35
COc1ccccc1-n1c(SCC(=O)Nc2nc(C)cs2)nnc1-c1ccncc1	TEAD-YAP block 51
COc1ccc(C)cc1Nc1nc(-c2ccccc2F)nc2ccccc12	none
CC1Cc2ccccc2N1S(=O)(=O)c1ccc2c(c1)n(C)c(=O)c(=O)n2C (stereo unspecified)	none
O=C1NC(=O)N(c2ccc(F)cc2)C(=O)/C1=C/c1ccco1	MITF primary 73
O=C(O)c1cc(N2C(=O)C3CCCCC3C2=O)ccc1N1CCOCC1 (stereo unspecified)	none
O=C(/C=C/Nc1ccc(Cl)cc1)c1ccco1	none
O=[N+]([O-])c1ccc(CN2CCC(N3CCCCCC3)CC2)cc1	none
COc1ccc(-c2cn3nc(C)c(C)nc3n2)cc1	TEAD-YAP block 57
O=C(NCc1nnc2n1CCN(Cc1cc3ccccc3o1)CC2)c1ccccn1	none
O=C(Nc1ccc(O)cc1C(=O)O)c1cccc([N+](=O)[O-])c1	MITF primary 53
CC(=O)c1c(C)n(-c2ccc(N(C)C)cc2)c2ccc(O)cc12	TEAD-YAP block 40
O=C(N[C@H]1C[C@H]2C(=O)N[C@H](Cc3ccccc3)C(=O)N2C1)c1sccc1Cl	none
C=CCNC(=O)c1ccccc1N(Cc1ccccc1)S(=O)(=O)c1ccc(OC)cc1	TEAD-YAP block 55
O=C(CNC(=O)C12CC3CC(CC(C3)C1)C2)N1CCOCC1	none
c1ccc(CN2CCC(=NNc3nc4ccccc4[nH]3)CC2)cc1	none
Cc1cc(C)n2nc(C(=O)N/N=C/c3cc(Cl)ccc3O)nc2n1	MITF primary 56
COc1ccc(-c2nc(NCCc3ccc(O)cc3)c3ncn(C(C)C)c3n2)cc1	TEAD-YAP block 61
Cc1cccc(NC2=NC(=S)N(c3ccccc3C)C23CCCCC3)c1	none
COC(=O)CCCC[C@H]1SC[C@H]2NC(=O)N[C@H]21	none
COc1ccc2nc3c(cc2c1)c(N)nn3C(=O)c1ccc(F)cc1	TEAD-YAP block 36
CCCC(NC(C)=O)C(=O)NC(=O)NC(c1ccccc1)c1ccccc1 (stereo unspecified)	none
C/C(=N\NC(=O)c1c(C)nnn1-c1nonc1N)c1ccc([N+](=O)[O-])cc1	none
CCc1ccc(N(CC(=O)OC)S(C)(=O)=O)cc1	none
CCCCNCC(=O)Nc1ccccc1N1CCCCCC1	none
C/C(CC(=O)Nc1c(C)cc(C)cc1C)=N\NC(=O)c1cccc([N+](=O)[O-])c1	none
CC(C)(C)C(=O)CNC(=O)c1ccncc1	TEAD-YAP block 57
CC(=O)c1ccc(NC(=O)c2ccc(CN3CCOCC3)cc2)cc1	none
CCc1ccc(-c2nc(CSCC(=O)N3CCN(CC)CC3)c(C)o2)cc1	TEAD-YAP block 37
COc1cc(Nc2nc(NCc3nc4ccccc4[nH]3)c3ncn(-c4ccccc4)c3n2)cc(OC)c1OC	TEAD-YAP block 62
Cc1cc(C)nc(SCC(=O)Nc2ccc(N3CCOCC3)c(Cl)c2)n1	TEAD-YAP block 32
CCSc1nc(-c2ccccc2)c(NC(=O)c2ccco2)s1	FBW7 activator 1.9
O=C(NCC1CCCO1)c1ccc2c(=O)n(Cc3ccco3)c(SCC(=O)N3CCN(c4ccccc4)CC3)nc2c1 (stereo unspecified)	TEAD-YAP block 35
CC(NC(=O)Nc1ccc(Cl)c(Cl)c1)C1CCCO1 (stereo unspecified)	FBW7 activator 1.9
CC(=O)N1CCN(CC(=O)Nc2ccc3c(c2)OC(F)(F)O3)CC1	none
COc1ccc(OC)c(/C=C2\SC(N)=NC2=O)c1	MITF primary 58
O=C1CCCC2=C1C(c1ccccc1)Nc1ccc(C(=O)c3ccccc3)cc1N2 (stereo unspecified)	TEAD-YAP block 35
O=C(CSc1cc(N2CCCC2)ncn1)c1ccccc1	TEAD-YAP block 76
COc1cccc(OC)c1C(=O)NNC(=O)c1cccc(Cl)c1	none
OC[C@@H]1CCCN1c1ccnc2c(-c3cnn(Cc4ccccc4)c3)cnn12	none
CC1=CC(C)C(COC(=O)CN2CCOCC2)C(C)C1 (stereo unspecified)	none
O=C(CCN1CCN(c2ccccc2F)CC1)Nc1ccc(Cl)cc1	none
CCCCC1SC(=Nc2ccccc2)N(S(=O)(=O)c2ccccc2)C1=O (stereo unspecified)	none
CS(=O)(=O)c1ccc2nc(NC(=O)c3cc(Cl)ccc3[N+](=O)[O-])sc2c1	TEAD-YAP block 40
CN1CCCN(C(=O)C2CC23CCN(Cc2nc(-c4ccccc4)cs2)CC3)CC1 (stereo unspecified)	none
